Screening results (PubChem BioAssay)
An excerpt weighted towards active compounds, which were near 9.2% of everything screened.
Rab9 prom act: activates the Rab9 promoter | 2.8% of 320,000 active | Potency, µM (titrated, usually from 9.22 µM), for inactives: at the top dose activation, negative = inhibition, hits mostly activators | Huh7 Rab9 promoter-luciferase reporter, luminescence, 24 h; also: % of control where 0% means no effect; nearly all actives have a fitted effect of over 60% in size
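Rab9 promoter-driven luciferase in stably transfected Huh7 cells; 1500 cells/well rested 2 h, exposed to compound in DMSO for 24 h at 37 °C, 5% CO2. Luminescence read 10 min after adding luciferase reagent at ambient temperature.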
NPC1 promoter act: activators of NPC1 promoter. Huh7 NPC1 promoter luciferase reporter, 24 h. Potency, µM (titrated, usually from 9.22 µM), inactives show top-dose activation, usual class: activators. 2.4% of 320,000 active. AID 485313; also: % of control where 0% means no effect; nearly all actives have a fitted effect of over 60% in size
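Stable NPC1-promoter luciferase Huh7 line; cpd (DMSO) 24 h, 37 °C, 5% CO2; Amplite luciferase reagent 10 min RT; luminescence readout. qHTS format.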
ELG1 DNA repair: ELG1-dependent DNA repair inhibition; Potency, µM (titrated, usually from 46.1 µM), for inactives: at the highest dose activity change, negative = inhibition, usual class: inhibitors; 2.3% of 330,000 active; HEK293T ELG1-luciferase reporter, luminescence, 16 h; DNA damage induced by 5-fluorouridine; AID 504467; also: % is scaled to controls: 0 for no effect and ±100 for the full control effect; nearly all actives have a fitted effect of over 55% in size
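5-Fluorouridine DNA damage + compound/DMSO, 2,000 cells/well, 16 h, 37 °C/5% CO2. ONE-Glo, 30 min RT, luminescence. Readout = decrease in reporter signal.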
ELG1 genotoxic: induces genotoxicity in HEK293T cells with luciferase-tagged ELG1 | HEK293T ELG1-luciferase reporter, luminescence, 16 h | Potency, µM (doses to about 46 µM), for the others: at the highest dose activity change, positive = activation, most hits filed as activators | 1.3% of 330,000 active; also: % of control where 0% means no effect; nearly all actives have a fitted effect of over 60% in size
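HEK293T cells expressing luciferase-tagged ELG1 were exposed to compound or DMSO vehicle for 16 hr at 37 °C and 5% CO2. Luciferase activity was then measured with ONE-Glo after 30 min at room temperature.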
FLuc counter: inhibits or activates purified firefly luciferase, miR-21 counter-screen; P08659; purified FLuc, Km substrates, luminescence inhibition; Potency, µM (highest dose often 57.5 µM), inactives show at the highest dose activity change, negative = inhibition, usual class: inhibitors; 6.9% of 360,000 active; AID 588342;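 also: plate controls were vehicle for no effect and reference inhibitor for full effect; nearly all actives have a fitted effect of over 55% in size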
Target sequence (P08659 whole entry, looked up): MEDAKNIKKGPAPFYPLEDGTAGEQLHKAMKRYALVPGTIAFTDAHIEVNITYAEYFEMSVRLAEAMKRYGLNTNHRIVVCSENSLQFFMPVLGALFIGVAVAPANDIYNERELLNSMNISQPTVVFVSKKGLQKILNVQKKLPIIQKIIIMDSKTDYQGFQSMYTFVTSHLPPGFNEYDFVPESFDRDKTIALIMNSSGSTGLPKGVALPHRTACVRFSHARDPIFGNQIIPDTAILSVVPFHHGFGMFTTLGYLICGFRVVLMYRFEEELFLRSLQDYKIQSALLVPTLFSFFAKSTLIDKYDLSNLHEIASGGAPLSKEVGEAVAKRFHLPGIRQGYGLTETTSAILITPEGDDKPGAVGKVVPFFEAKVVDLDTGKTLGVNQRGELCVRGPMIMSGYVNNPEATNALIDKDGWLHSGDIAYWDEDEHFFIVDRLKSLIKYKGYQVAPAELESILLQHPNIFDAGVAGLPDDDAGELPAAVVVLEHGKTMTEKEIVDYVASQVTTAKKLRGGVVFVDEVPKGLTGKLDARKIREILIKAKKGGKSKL
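Purified P. pyralis luciferase (10nM final) with 10uM D-luciferin and 10uM ATP (Km levels) in 50mM Tris acetate pH 7.5, 10mM Mg acetate, 0.01% Tween-20, 0.05% BSA; qHTS 6-point titration, ~60 µM downward; luminescence read.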
SMN2 splice enh: enhancers of SMN2 splice variant expression; 2.8% of 210,000 active; HEK293 SMN2-luciferase splicing reporter, luminescence, 30-36 h; AID 1458; Potency, µM (top dose mostly 46.1 µM), without a hit: top-dose activity change, positive = activation, most hits filed as activators; also: % of control where 0% means no effect; nearly all actives have a fitted effect of over 55% in size
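qHTS luciferase splicing reporter: luminescence rises when SMN2 exon 7 is included in transfected HEK293 cells. Compound exposure lasted 30-36 h at 37C, with 4.5 mM final sodium butyrate as control, followed by a ONE-Glo read.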
Numbers without * were called inactive; ? = inconclusive; . = not tested or not shown; [ ] = dose if it differs, or a comment. Calls follow the shape of the dose curve; as a rule, active = well fitted curve in the direction sought with a large enough effect; inconclusive = small, poorly fitted or top-dose-only effect, or another doubt; inactive = no such curve, though single readings can be large; an effect the other way counts as inactive or inconclusive. Potency is read from the fitted curve at half-maximal effect.

SMILES	Rab9 prom act	NPC1 promoter act	ELG1 DNA repair	ELG1 genotoxic	FLuc counter	SMN2 splice enh
COc1ccccc1OCCCn1c(C2CC(=O)N(c3ccccc3Cl)C2)nc2ccccc21 (stereo not given)	.	.	.	.	17µM*	18%
N#CC(c1ccccc1O)N1N=C(c2ccccc2)CC1c1ccccc1 (stereo not given)	?	16%	?	?	9.5µM*	.
O=C(CSc1cccc(C(F)(F)F)c1)Nc1ccc(N2CCOCC2)cc1	.	.	-3%	0%	.	.
O=C(Nc1ccc(Cc2ccc(NC(=O)C3CC3)cc2)cc1)C1CC1	-1%	-5%	7%	8%	0%	-25%
O=c1/c(=C\c2ccc3c(c2)OCO3)sc2n1CCCN=2	3.5µM*	0.89µM*	?	3.3µM*	4.3µM*	?
Oc1ccc(NCc2ccc(OCc3ccccc3)cc2)cc1	-5%	-13%	?	?	27µM*	21%
O=C(N/N=C\c1ccc([N+](=O)[O-])o1)c1cncc(Br)c1	-8%	2%	16µM*	-8%	2%	.
O=C(NCc1cccs1)c1ccc(Cn2c(SCc3ccc(F)cc3)nc3cccnc32)cc1	.	.	.	.	5.4µM*	.
O=C(COc1ccccc1Cl)N(Cc1ccco1)Cc1ccco1	.	.	.	.	0%	-5%
CCOC(=O)C1=C(COC(=O)Cc2ccccc2F)NC(=O)NC1C (stereo not given)	1%	-3%	29%	0%	1%	.
CC(C)CN1C(=O)c2ccc(C(=O)Nc3ccc(OCC(=O)O)cc3)cc2C1=O	-4%	-3%	11%	-1%	6.7µM*	.
Cc1ccc(C(=O)NCCn2ccc3ccccc32)cc1[N+](=O)[O-]	21%	21%	0%	-3%	-18%	?
CC1(C)Cc2ccccc2-c2nnc(-c3ccccc3)n21	0%	-3%	-7%	-7%	-16%	-15%
Cc1ccc(C(=O)N/N=C/c2ccc(S(=O)(=O)O)o2)c(Cl)c1	-20%	-2%	22%	0%	15µM*	9%
COc1cc(/C=N/O)ccc1OCc1ccccc1Cl	1.6µM*	3.2µM*	?	16µM*	6.7µM*	11µM*
O=C(c1ccc2c(c1)N(Cc1ccc(F)cc1)C(=O)c1ccccc1S2=O)N1CCC(Cc2ccccc2)CC1 (stereo not given)	.	.	.	.	-1%	-51%
O=C(CC1SC(=Nc2ccc(OC(F)F)cc2)N(CCC2=CCCCC2)C1=O)Nc1ccccc1F (stereo not given)	-1%	-4%	?	-1%	1%	-9%
COc1cc(OC)c(NC(=O)c2cc(C(C)=O)n3ccccc23)cc1Cl	.	.	.	.	-2%	.
CC1=Nc2cc(C(=O)NCCc3ccccc3)ccc2Sc2c(C)ccc(C)c21	.	.	.	.	-3%	-34%
COc1ccc(-c2nc3nc(C)c(Cc4ccccc4)c(=O)n3[nH]2)cc1	14%	13%	?	?	9.5µM*	?
CCOC(=O)N1CCN(C(=O)CCc2ccc(S(=O)(=O)NCCc3ccccc3)cc2)CC1	1%	0%	15µM*	4%	2%	-24%
CCNC(=S)NNC(=O)c1csc(C(C)C)c1	?	22%	?	14%	-23%	11µM*
COc1ccc(NC(=O)CSc2nc3ccccc3c(=O)n2CCC(=O)NC2CCCCC2)c(OC)c1	.	.	.	.	2%	.
Cc1cc(C)cc(OCc2ccc(C(=O)O)o2)c1	1%	3%	?	?	-19%	?
CCN(CC)c1ccc(/C=N/N2CCOCC2)cc1	3.2µM*	3.5µM*	?	7.3µM*	8.5µM*	22µM*
O=C(O)c1cc(N/N=C2/CC(c3ccccc3)Oc3ccccc32)ccc1Cl (stereo not given)	5%	-1%	?	10%	27µM*	-3%[1.84 µM]
